Test results reported in PubChem BioAssay (NCI).
This is part of a sample that, as a whole, favours compounds with a hit. Of some 83,000 tested, about 20% had one in any assay.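 Step 1: grow cells in 96-well plates. Step 2: add test compound at a single concentration. Step 3: incubate 48 h. Step 4: record percent growth.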 Activity calls are given as the source filed them. Rule for the calls: active = growth percent below 10; inactive = the rest.

system: 786-0 renal; assay: NCI-60 one-dose screen, 48 h (100 = growth as untreated, 0 = no growth, -100 = all killed); conditions: 10 µM unless noted

| Compound | growth |
| --- | --- |
| C#CCOc1ccc2ncnc(Nc3cccc(NC(=O)C=C)c3)c2c1 | 56.4% (inactive) |
| Nc1ncnc2c1N=C(c1ccc3c(c1)OCO3)CC(c1ccc([N+](=O)[O-])cc1)N2 (stereo not given) | 51.8% (inactive) |
| CCCCN1C(=O)/C(=c2\sc3n(c2=O)C2C(NN=3)N(CC)C(=O)N2CC)c2ccccc21 (stereo not given) | 22.1% (inactive) |
| CCOC(=O)C1=NN(c2ccccc2)C(=O)/C1=C\N1C(=O)CC(=O)NC1=S | 106% (inactive) |
| O=C(N/N=C/c1ccc(F)cc1)c1ccc(C(F)(F)F)nc1Nc1cccc(C(F)(F)F)c1 | -29.7% (active) |
| Cc1ccc(-c2csc(NC(=O)CN3CCN(c4cc5c(cc4F)c(=O)c(C(=O)O)cn5C4CC4)CC3)n2)cc1 | 22.6% (inactive) |
| Clc1ccc(Sc2cnc(-c3ccccc3)o2)cc1 | 93.9% (inactive) |
| COc1ccc(-c2cc(-c3ccc(Cl)cc3)c(C#N)c(=O)n2CCCCC(=O)Nc2ccccc2N)cc1 | 68.8% (inactive) |
| C=C(C)[C@@H]1CC[C@]2(C(=O)O)CC[C@]3(C)[C@H](CC[C@@H]4[C@@]5(C)C[C@@H](Cc6cn(CCO[C@@H]7O[C@H](COC(C)=O)[C@H](OC(C)=O)[C@H](OC(C)=O)[C@H]7OC(C)=O)nn6)[C@H](O)C(C)(C)[C@@H]5CC[C@]43C)[C@@H]12 | 78.9% (inactive) |
| S=C1CCSC(=S)N1CCCN1C(=S)CCSC1=S | 44.9% (inactive) |
| O=C(COc1ccc(-c2nc3ccccc3[nH]2)cc1)N=Nc1c(O)[nH]c2ccc(Cl)cc12 | 46% (inactive) |
| Cc1ccc(/C=N/Nc2nc(Nc3ccccc3)nc(-n3nc(C)cc3C)n2)cc1 | 44.4% (inactive) |
| O=[N+]([O-])c1ccc(N/N=C(/C(=N/Nc2ccc([N+](=O)[O-])cc2)c2ccccc2)c2ccccc2)cc1 | 103% (inactive) |
| CCOC(=O)c1c(NC(=O)c2ccc(C(C)C)cc2)sc2c(CN(C)C)c(O)ccc12 | -50.5% (active) |
| C#Cc1ccc(NC(=O)c2ccc(/C=C/C(=O)c3nccn3C)cc2)cc1 | -79.1% (active) |
| O=C(NCCCCNC(=O)OCc1ccc2c(Cl)cc(Cl)c(O)c2n1)OCc1ccc2c(Cl)cc(Cl)c(O)c2n1 | 70.7% (inactive) |
| c1cc2[nH]ncc2cc1-c1nc2ccc3[nH]ncc3c2c2c1CCCC2 | 19.7% (inactive) |
| C[C@H](NC(=O)[C@@H](C)N)[C@H](Oc1ccc2c(cnn2-c2ccc(F)cc2)c1)c1ccc2c(c1)OCCO2 | 56.7% (inactive) |

| Compound | growth |
| --- | --- |
| CCN(CC)c1nc(SCc2ccccc2Cl)ncc1C | 106% (inactive) |
| O=S(=O)(NCCCNc1nccc(-c2c(-c3ccc(F)c(O)c3)nc3occn23)n1)c1ccccc1 | 123% (inactive) |
| O=C(NCc1ccccc1)Nc1ccccc1CNc1nc(Nc2ccc(OCCN3CCCC3)cc2)ncc1Cl | 46.7% (inactive) |
| C=CCc1c2c(c(OC)c3ccoc13)C(=O)/C(=C/c1ccccc1OC)O2 | 94.1% (inactive) |
| COc1ccc(NC(=O)c2sc3nc(C)c(C(=O)/C=C/c4cccc(OC)c4)cc3c2N)cc1 | 10.9% (inactive) |
| N#Cc1c(NC(=O)c2ccccc2)sc2c1CCC(=O)C2 | 25.9% (inactive) |
| CN(C)CCCn1c2c(c3ncccc3c1=O)C(=O)c1ccccc1-2 | 52.2% (inactive) |
| CCOC(=O)Cn1c(O)c(N=Nc2ccc(S(N)(=O)=O)cc2)c2cc(Br)ccc21 | 99.2% (inactive) |
| Cc1nc(-c2ccccc2)cc2c(O)c(C(=O)NN)[nH]c(=O)c12 | 108% (inactive) |
| O=C(Nn1c2c(sc1=Nc1ccccc1)C(=O)c1ccccc1C2=O)c1cc2ccc1CCc1ccc(cc1)CC2 | 81% (inactive) |
| CNC(=O)c1c(NC(=O)c2ccc(C(F)(F)F)cc2)sc2c1CCC(=O)C2 | 10.3% (inactive) |
| C#CCOc1cccc(Nc2ncnc3ccc(NC(=O)CCl)cc23)c1 | -81.9% (active) |
| CS(=O)(=O)Nc1cc(-c2ccc3ncnc(Nc4ccc5c(cnn5Cc5ccccn5)c4)c3c2)cnc1Cl | 84.3% (inactive) |
| Oc1c(Cl)cc(Cl)cc1/C=N/Nc1nnc(N/N=C/c2cc(Cl)cc(Cl)c2O)c2ccccc12 | -22.2% (active) |
| CCn1cc(C(=O)N/N=C/c2cccs2)c(=O)c2cc(F)c(N3CCNC(C)C3)c(F)c21 (stereo not given) | 67.8% (inactive) |
| O=C(NNC(=O)c1ccc(-n2cc(-c3ccccc3)nn2)cc1)Nc1ccccc1 | 104% (inactive) |
| COc1ccc(CC(C#N)c2cc3ccccc3[nH]2)cc1 (stereo not given) | 94.7% (inactive) |
